This is an account of results in PubChem BioAssay (Tox21).

Results filed as inconclusive are left out. Activity calls are given as the source filed them. The call rests on the fitted dose curve; in most records, active means well fitted curve in the direction sought with a large enough effect in the repeat runs; inconclusive means weak or mixed curves; inactive means no such curve, though single readings can be large; an effect the other way counts as inactive or inconclusive.

Test [1] has as its target Cytochrome P450 2D6 (Homo sapiens) (UniProt P10635). Description: Cytochrome P450 Family 2 Subfamily D Member 6 (CYP2D6) small molecule antagonists: luciferase reporter qHTS assay (AID 1671196). Further: nearly all actives have a fitted effect of over 50% in size. An outline of the steps:
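Quantitative HTS of Tox21 chemicals against CYP2D6 using a luminescent proluciferin substrate. After NADPH addition, 1 h room-temperature reaction; luminescence recorded 20 min post detection reagent.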
For orientation: A reporter such as luciferase makes a cellular process visible.

Test [2] addresses Cytochrome P450 2C19 (Homo sapiens) (UniProt P33261). Description: Cytochrome P450 Family 2 Subfamily C Member 19 (CYP2C19) small molecule antagonists: luciferase reporter qHTS assay (AID 1671197). Further: nearly all actives have a fitted effect of over 65% in size. Summed up: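 Enzyme-substrate mix with proluciferin substrate (P450-Glo CYP2C19 system) preincubated with compounds 10 min at room temperature; NADPH regeneration solution added, 37C for 1 h; detection reagent stops reaction, luminescence read after 20 min. Ketoconazole positive control.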

Test [3] has as its target Cytochrome P450 2C9 (Homo sapiens) (UniProt P11712). Description: Cytochrome P450 Family 2 Subfamily C Member 9 (CYP2C9) small molecule antagonists: luciferase reporter qHTS assay (AID 1671198). Further: nearly all actives have a fitted effect of over 50% in size. An outline of the steps:
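CYP2C9 activity was measured with a P450-Glo proluciferin substrate. Enzyme–substrate mix was held with compound for 10 min at room temperature, then NADPH regeneration solution was added for 1 h at 37C. Luciferin product was read as luminescence.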

The target in test [4] is Cytochrome P450 1A2 (Homo sapiens) (UniProt P05177). Briefly: Cytochrome P450 Family 1 Subfamily A Member 2 (CYP1A2) small molecule antagonists: luciferase reporter qHTS assay (AID 1671199). Further: nearly all actives have a fitted effect of over 50% in size. Summed up:
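Quantitative high-throughput format using the P450-Glo CYP1A2 system. Reaction initiated by NADPH regeneration solution, 1 h at room temperature, then stopped with detection reagent; luminescence measured 20 min later.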

For test [5], the target named is Cytochrome P450 3A4 (Homo sapiens) (UniProt P08684). Description: Cytochrome P450 Family 3 Subfamily A Member 4 (CYP3A4) small molecule antagonists: luciferase reporter qHTS assay (AID 1671201). Further: nearly all actives have a fitted effect of over 50% in size. Summed up:
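Enzyme and proluciferin substrate are mixed with test chemicals for 10 min, then NADPH regeneration system drives turnover for 1 h at room temperature. A detection reagent halts the reaction; luminescence after 20 min gives relative activity.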

Test [6] deals with Voltage-gated inwardly rectifying potassium channel KCNH2 (Homo sapiens) (UniProt Q12809). Description: Human Ether-a-go-go-Related Gene (hERG) channel small molecule antagonists: fluorescence cell-based qHTS assay (AID 1671200). Further: nearly all actives have a fitted effect of over 50% in size. An outline of the steps: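 First, 1000 cells per well are seeded and cultured overnight at 37 C. Next, FluxOR II dye is loaded for 1 h at room temperature, protected from light. After 10 more minutes, stimulus is added and fluorescence is read.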
Sequence of Voltage-gated inwardly rectifying potassium channel KCNH2 (Homo sapiens) (Q12809 whole entry, looked up): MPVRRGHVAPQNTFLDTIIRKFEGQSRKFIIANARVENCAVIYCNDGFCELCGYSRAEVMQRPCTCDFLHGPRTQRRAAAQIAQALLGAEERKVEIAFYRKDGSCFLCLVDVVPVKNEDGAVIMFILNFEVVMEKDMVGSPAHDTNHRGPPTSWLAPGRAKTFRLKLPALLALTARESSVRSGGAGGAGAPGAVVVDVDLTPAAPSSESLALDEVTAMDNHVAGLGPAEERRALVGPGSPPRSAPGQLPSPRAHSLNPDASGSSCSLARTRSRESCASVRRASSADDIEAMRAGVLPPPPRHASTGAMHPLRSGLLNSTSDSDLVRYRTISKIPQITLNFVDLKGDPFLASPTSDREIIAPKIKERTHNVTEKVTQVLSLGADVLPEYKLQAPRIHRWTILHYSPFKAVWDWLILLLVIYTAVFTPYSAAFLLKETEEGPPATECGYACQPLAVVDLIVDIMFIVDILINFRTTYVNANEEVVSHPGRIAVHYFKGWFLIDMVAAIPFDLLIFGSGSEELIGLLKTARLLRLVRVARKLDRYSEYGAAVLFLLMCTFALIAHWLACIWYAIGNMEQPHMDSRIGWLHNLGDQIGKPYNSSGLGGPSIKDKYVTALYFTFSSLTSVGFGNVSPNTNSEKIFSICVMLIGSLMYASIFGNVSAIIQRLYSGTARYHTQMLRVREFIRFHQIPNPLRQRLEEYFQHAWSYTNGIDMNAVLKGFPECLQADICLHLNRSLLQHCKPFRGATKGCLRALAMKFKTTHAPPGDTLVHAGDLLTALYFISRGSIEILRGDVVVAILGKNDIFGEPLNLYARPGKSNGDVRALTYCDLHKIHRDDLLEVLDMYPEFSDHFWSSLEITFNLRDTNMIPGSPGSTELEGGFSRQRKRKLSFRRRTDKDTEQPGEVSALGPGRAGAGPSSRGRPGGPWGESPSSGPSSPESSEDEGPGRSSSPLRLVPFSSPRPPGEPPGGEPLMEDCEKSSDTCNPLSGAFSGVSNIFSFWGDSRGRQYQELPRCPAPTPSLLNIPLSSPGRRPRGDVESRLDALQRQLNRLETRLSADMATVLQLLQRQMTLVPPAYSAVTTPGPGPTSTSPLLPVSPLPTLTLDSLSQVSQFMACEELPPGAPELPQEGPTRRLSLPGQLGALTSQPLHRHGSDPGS
In general terms: hERG is a cardiac potassium channel; its block is linked to QT prolongation.
Potency means the concentration at half of the fitted maximal effect.

Sequence of Cytochrome P450 3A4 (Homo sapiens) (P08684 whole entry, looked up): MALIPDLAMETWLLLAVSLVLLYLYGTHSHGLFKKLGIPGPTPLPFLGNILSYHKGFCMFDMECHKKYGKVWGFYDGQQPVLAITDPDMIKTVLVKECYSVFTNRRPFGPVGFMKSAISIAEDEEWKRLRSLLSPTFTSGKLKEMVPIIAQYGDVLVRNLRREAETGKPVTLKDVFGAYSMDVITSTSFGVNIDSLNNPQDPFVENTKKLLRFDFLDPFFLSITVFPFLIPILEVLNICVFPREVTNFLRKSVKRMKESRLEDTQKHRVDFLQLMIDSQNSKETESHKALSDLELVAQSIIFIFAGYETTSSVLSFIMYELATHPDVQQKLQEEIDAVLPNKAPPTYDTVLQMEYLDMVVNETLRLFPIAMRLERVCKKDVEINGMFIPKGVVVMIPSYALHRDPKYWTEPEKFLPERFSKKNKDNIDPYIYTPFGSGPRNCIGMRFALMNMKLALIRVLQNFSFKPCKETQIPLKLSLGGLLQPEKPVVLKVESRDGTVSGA
Sequence of Cytochrome P450 2C19 (Homo sapiens) (P33261 whole entry, looked up): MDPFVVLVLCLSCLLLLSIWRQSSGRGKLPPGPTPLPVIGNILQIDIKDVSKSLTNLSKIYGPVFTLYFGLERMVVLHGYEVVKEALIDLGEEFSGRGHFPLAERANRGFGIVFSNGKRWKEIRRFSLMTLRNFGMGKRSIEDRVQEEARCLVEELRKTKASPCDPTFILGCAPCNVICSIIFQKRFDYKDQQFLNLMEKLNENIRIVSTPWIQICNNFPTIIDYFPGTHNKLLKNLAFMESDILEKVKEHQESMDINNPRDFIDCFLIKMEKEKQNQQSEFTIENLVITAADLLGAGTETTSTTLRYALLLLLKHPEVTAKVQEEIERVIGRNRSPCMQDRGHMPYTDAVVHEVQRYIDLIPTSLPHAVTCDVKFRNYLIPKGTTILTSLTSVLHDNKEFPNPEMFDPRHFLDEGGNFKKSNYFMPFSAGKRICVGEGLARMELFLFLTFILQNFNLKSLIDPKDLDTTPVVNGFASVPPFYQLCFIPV
Sequence of Cytochrome P450 1A2 (Homo sapiens) (P05177 whole entry, looked up): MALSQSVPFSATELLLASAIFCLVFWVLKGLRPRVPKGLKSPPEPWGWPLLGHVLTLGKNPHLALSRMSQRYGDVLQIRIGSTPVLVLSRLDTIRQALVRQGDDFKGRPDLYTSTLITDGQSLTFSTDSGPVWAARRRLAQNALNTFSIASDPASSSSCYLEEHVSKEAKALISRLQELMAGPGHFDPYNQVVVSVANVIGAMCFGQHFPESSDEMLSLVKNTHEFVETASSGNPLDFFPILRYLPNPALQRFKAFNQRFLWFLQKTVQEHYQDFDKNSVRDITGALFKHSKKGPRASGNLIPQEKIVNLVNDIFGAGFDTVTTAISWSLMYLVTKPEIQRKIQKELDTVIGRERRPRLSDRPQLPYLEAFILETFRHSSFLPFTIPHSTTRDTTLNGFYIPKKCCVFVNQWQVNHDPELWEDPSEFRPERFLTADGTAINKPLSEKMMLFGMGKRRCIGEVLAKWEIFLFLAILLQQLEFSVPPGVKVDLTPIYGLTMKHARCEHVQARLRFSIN
Sequence of Cytochrome P450 2C9 (Homo sapiens) (P11712 whole entry, looked up): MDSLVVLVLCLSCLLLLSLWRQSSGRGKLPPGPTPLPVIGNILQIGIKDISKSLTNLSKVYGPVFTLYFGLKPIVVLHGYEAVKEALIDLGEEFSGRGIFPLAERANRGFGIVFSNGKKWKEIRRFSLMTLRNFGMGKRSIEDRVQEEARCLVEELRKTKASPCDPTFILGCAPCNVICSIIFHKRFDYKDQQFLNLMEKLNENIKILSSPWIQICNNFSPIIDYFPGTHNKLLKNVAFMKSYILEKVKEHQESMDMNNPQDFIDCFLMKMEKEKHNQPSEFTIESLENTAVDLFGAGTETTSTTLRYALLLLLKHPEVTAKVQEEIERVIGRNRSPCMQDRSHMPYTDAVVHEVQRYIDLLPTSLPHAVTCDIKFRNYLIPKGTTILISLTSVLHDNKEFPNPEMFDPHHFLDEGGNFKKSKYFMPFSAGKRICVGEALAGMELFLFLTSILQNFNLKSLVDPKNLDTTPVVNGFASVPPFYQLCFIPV
Sequence of Cytochrome P450 2D6 (Homo sapiens) (P10635 whole entry, looked up): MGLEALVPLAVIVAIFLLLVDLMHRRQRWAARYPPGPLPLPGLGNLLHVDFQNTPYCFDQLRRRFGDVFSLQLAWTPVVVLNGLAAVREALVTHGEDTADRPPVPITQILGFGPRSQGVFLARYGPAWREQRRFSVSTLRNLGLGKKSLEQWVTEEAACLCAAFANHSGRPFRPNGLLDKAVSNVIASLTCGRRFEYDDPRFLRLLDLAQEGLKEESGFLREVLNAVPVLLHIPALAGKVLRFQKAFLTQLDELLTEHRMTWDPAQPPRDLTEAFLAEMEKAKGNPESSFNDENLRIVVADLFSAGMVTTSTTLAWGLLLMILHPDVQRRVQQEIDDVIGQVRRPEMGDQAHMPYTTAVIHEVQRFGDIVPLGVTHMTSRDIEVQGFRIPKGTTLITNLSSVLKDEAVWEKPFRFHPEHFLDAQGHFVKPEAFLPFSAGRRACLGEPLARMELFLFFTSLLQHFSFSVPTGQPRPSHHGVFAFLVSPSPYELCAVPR

Consider `CNC1CCCN(c2c(F)cc3c(=O)c(C(=O)O)cn(C4CC4)c3c2OC)C1` (centres undefined), for which the Potency entry in test [1], in test [2], in test [3], in test [4] and in test [5] was “inactive” throughout.
In the case of `CCCOC(=O)c1c(Cl)c(Cl)c(Cl)c(Cl)c1C(=O)OCCC`, the Potency result in test [1], in test [6] and in test [5] was “inactive” in each case. Also, the Potency in test [2] is 7.1 µM (active); in test [3] it was 17.8 µM (active); in test [4] it was 2.24 µM (active).
As for `CC(CO)(CO)C(=O)O`, the Potency result in test [1], in test [3], in test [6] and in test [5] was “inactive” throughout. Besides, the Potency in test [2] is 72.4 µM (active).
Take `CCCCCCOC(=O)CCCCC`: the Potency result in test [1], in test [2], in test [3] and in test [6] was “inactive” in each case.
Turning to `CCCCOC(=O)CCCCC(=O)OCCCC`, the Potency result in test [1] and in test [5] was “inactive” each time. Also, the Potency was 35.6 µM (active) in test [2], 11.2 µM (active) in test [3] and 31.7 µM (active) in test [4].
Regarding `CCCCCCCCCCCCCCCC(=O)OCC`, the Potency result in test [1], in test [2], in test [3], in test [4] and in test [5] was “inactive” each time.
Regarding `O=C(NC(Cc1cc(=O)[nH]c2ccccc12)C(=O)O)c1ccc(Cl)cc1` (centres undefined), the Potency entry in test [1], in test [2], in test [3], in test [4], in test [6] and in test [5] was “inactive” throughout.
As for `CC(CCc1ccc(O)cc1)NCCc1ccc(O)c(O)c1` (centres undefined), the Potency in test [1] is 15.5 µM (active); in test [6] it was 13.4 µM (active). In addition, the Potency result in test [2], in test [3], in test [4] and in test [5] was “inactive” throughout.
For the compound `CC(C)N=C=NC(C)C`, the Potency entry in test [1], in test [2], in test [3], in test [4], in test [6] and in test [5] was “inactive” each time.
Take `CCOC(=O)C(C)O` (centres undefined): the Potency result in test [1], in test [2], in test [3], in test [4], in test [6] and in test [5] was “inactive” each time.
Take `CC(=O)N[C@@H](Cc1ccc(O)cc1)C(=O)O`: the Potency result in test [1], in test [2], in test [3], in test [4], in test [6] and in test [5] was “inactive” throughout.
Take `Cc1c(C2(c3cc(Br)c(O)c(Br)c3C)OS(=O)(=O)c3ccccc32)cc(Br)c(O)c1Br`: the Potency is 24.4 µM (active) in test [1]; 15.4 µM (active) in test [2]; 10.9 µM (active) in test [3]; 13.7 µM (active) in test [4]; 27.4 µM (active) in test [5]. Also, the Potency entry in test [6] was “inactive”.
On to `COC(=O)CC(C(C)=O)C(=O)OC` (centres undefined), for which the Potency result in test [1], in test [2], in test [6] and in test [5] was “inactive” each time. In addition, the Potency in test [3] was 44.8 µM (active).
With `NC(=O)CCCCC(N)=O`, the Potency entry in test [1], in test [2], in test [3], in test [4] and in test [5] was “inactive” in each case.
Regarding `CC(C)c1ccc(C#N)cc1`, the Potency result in test [1], in test [2], in test [3], in test [4], in test [6] and in test [5] was “inactive” throughout.
On to `COC(OC)OC`, for which the Potency result in test [1], in test [2], in test [3], in test [4] and in test [5] was “inactive” each time.
As to `CNS(=O)(=O)c1cc(C(=O)N2CCC(CCN3C4CCC3CC(n3c(C)nc5ccccc53)C4)(c3cccc(F)c3)CC2)c(Cl)cc1F` (centres undefined), the results for the Potency in test [1], in test [2] and in test [3] were 25.2 µM (active), 63.3 µM (active) and 17.8 µM (active), respectively. In addition, the Potency result in test [4] and in test [5] was “inactive” in each case.
For the compound `Cc1oc(=O)oc1COC(=O)[C@@H]1N2C(=O)[C@@H](NC(=O)[C@H](N)c3ccccc3)[C@H]2SC1(C)C`, the Potency result in test [1], in test [2], in test [4] and in test [6] was “inactive” in each case.
With `COC(=O)Nc1nc2ccc(C(=O)C3CC3)cc2[nH]1`, the Potency entry in test [1], in test [2] and in test [6] was “inactive” throughout. In addition, the Potency in test [4] was 10.2 µM (active).
In the case of `ClC1=C(Cl)C1(Cl)Cl`, the Potency result in test [1], in test [2], in test [4], in test [6] and in test [5] was “inactive” each time.
In the case of `CN1C(CSCC(F)(F)F)Nc2cc(Cl)c(S(N)(=O)=O)cc2S1(=O)=O` (centres undefined), the Potency entry in test [1], in test [2] and in test [4] was “inactive” each time.
With `CCN(CC)c1cccc(O)c1`, the Potency in test [1] was 36.3 µM (active); in test [2], 5.13 µM (active); in test [4], 64.6 µM (active). Also, in test [6], the Potency entry was “inactive”.
For `CC(=O)NCCO`, in that order: “inactive”, “inactive”, “inactive” and “inactive”.
Turning to `Nc1nc(-c2ccc([N+](=O)[O-])cc2)cs1`, the Potency entry in test [1] and in test [6] was “inactive” throughout. Also, the Potency in test [2] was 3.6 µM (active); in test [4], 5.08 µM (active).
`CN1CCCN(C(c2ccccc2)c2ccc(Cl)cc2)CC1` (centres undefined): the Potency in test [1] is 0.49 µM (active); in test [6], 1.9 µM (active). Also, the Potency entry in test [2] and in test [4] was “inactive” in each case.
As to `CCC(C)(C)C(=O)O`, the Potency entry in test [1], in test [2], in test [4] and in test [5] was “inactive” in each case.
As to `O[C@@H](CNC[C@H](O)[C@H]1CCc2cc(F)ccc2O1)[C@@H]1CCc2cc(F)ccc2O1`, the Potency is 0.275 µM (active) in test [1] and 2.68 µM (active) in test [6]. Besides, the Potency result in test [2], in test [4] and in test [5] was “inactive” in each case.
Regarding `NC(=O)c1ccccc1[N+](=O)[O-]`, the Potency result in test [1], in test [2], in test [3], in test [6] and in test [5] was “inactive” throughout.
As for `CC1CCC(C(C)CS)CC1S` (centres undefined), the Potency entry in test [1], in test [2] and in test [4] was “inactive” each time.
As to `CCN(Cc1cccc(S(=O)(=O)O)c1)c1ccc(C(=C2C=CC(=[N+](CC)Cc3cccc(S(=O)(=O)O)c3)C=C2)c2ccccc2S(=O)(=O)[O-])cc1`, the Potency in test [1] was 17.9 µM (active); in test [2], 17.9 µM (active); in test [4], 17.9 µM (active); in test [5] it was 14.2 µM (active). For the same compound, the Potency entry in test [6] was “inactive”.
On to `CCOC(=O)c1c(N)sc2c1CCN(Cc1ccccc1)C2`, for which the Potency was 0.0219 µM (active) in test [1], 0.871 µM (active) in test [2] and 15.5 µM (active) in test [4].
As for `CC(C)(O)CCc1ccccc1`, the Potency result in test [1], in test [3], in test [6] and in test [5] was “inactive” throughout. The Potency in test [2] is 71 µM (active).
For the compound `O=C(CCS)OCC(COC(=O)CCS)(COC(=O)CCS)COC(=O)CCS`, the Potency entry in test [1] and in test [4] was “inactive” in each case. For the same compound, the Potency in test [2] is 15.9 µM (active); in test [6], 38.9 µM (active); in test [5], 5.64 µM (active).
Consider `CCN(CC)CCNC(=O)c1cc(Cl)c(N)cc1OC`, for which, in test [1], the Potency is 7.76 µM (active). Moreover, the Potency entry in test [2], in test [4], in test [6] and in test [5] was “inactive” throughout.
